# Screens deposited in PubChem BioAssay by National Center for Advancing Translational Sciences (NCATS).
# An excerpt weighted towards active compounds, which were near 19% of everything screened.
# HT1080 IDH1KD tx – kills HT-1080 cells with IDH1 knockdown; 360,000 tested, 2% active; Potency, µM (top dose mostly 46.1 µM), without a hit: top-dose activity, negative = toxicity, hits mostly cytotoxic; HT-1080 IDH1 knockdown viability, ATP luminescence, 48 h; AID 686971;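 also: potency is read from the fitted curve at half-maximal effect; 0% = DMSO wells and -100% = cell-free medium wells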
#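 Using the IDH1-knockdown HT-1080 line run in the same batch and compound series as the NT line, viability after 48 h at 37 °C was determined by CellTiter-Glo luminescence and expressed as % activity.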
# IL-1B inflam inh – blocks inflammasome-driven IL-1 beta release; THP-1 LPS/ATP IL-1B secretion, AlphaLISA, 16 h; stronger effect = lower value; activity change, % at 57.5 µM; 360,000 tested, 4.7% active; AID 743279; in the data active = activity change below about -50%; inconclusive = mostly about -30% to -49%
#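 Secreted IL-1B measured by AlphaLISA bead assay after 16 h compound exposure of THP-1 cells; compounds (final up to 57.5 uM) added 1 h before LPS (250 ng/mL) and ATP (1.25 mM) stimulation; lower signal means less secretion.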
# TDP1 cell CPT – growth inhibition of DT40 Tdp1-/-;hTDP1 cells with camptothecin (screen for TDP1 inhibitors) | 420,000 tested, 12% active | AID 686979 | Potency, µM (series often up to 46.2 µM), for the others: at the top dose activity change, negative = growth inhibition, actives largely listed as inhibitors | chicken DT40 Tdp1-/-;hTDP1 cells + 20 nM CPT, ATP luminescence, 48 h; also: potency is read from the fitted curve at half-maximal effect; nearly all actives have a fitted effect of over 55% in size
#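 Cell growth measured by CellTiter-Glo luminescence after a minimum 48 h, 37 C compound exposure with 20 nM CPT in Tdp1-knockout DT40 cells stably expressing hTDP1, seeded 400/well; qHTS titration format.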
# DT40 TDP1 no CPT – qHTS for Inhibitors of human tyrosyl-DNA phosphodiesterase 1 (TDP1): qHTS in cells in absence of CPT; DT40 Tdp1-/- hTDP1 cells, no CPT, ATP luminescence, 48 h; Potency, µM (highest dose often 46.2 µM), inactives show at the highest dose activity change, negative = growth inhibition, hits mostly inhibitors; 420,000 tested, 15% active; AID 686978, 2013; also: potency is read from the fitted curve at half-maximal effect; nearly all actives have a fitted effect of over 55% in size
#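 Chicken DT40 Tdp1-/- cells stably complemented with human TDP1 were seeded at 400 cells/well with DMSO in place of 20 nM camptothecin. After compound pinning, cells grew at least 48 hr at 37 °C; viability read by CellTiter-Glo luminescence.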
# HT1080-NT tox – kills 2HG-producing HT-1080-NT fibrosarcoma cells. HT-1080-NT fibrosarcoma viability, CellTiter-Glo ATP luminescence, 48 h. AID 686970. Potency, µM (highest dose often 46.1 µM), without a hit: at the top dose activity, negative = less viability, actives largely listed as cytotoxic. 360,000 tested, 1.6% active;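 also: NT is the 2HG producing partner of a matched IDH1 knockdown line; potency is read from the fitted curve at half-maximal effect; 0% = DMSO-treated cells and -100% = media-only wells without cells; nearly all actives have a fitted effect of over 55% in size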
#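 HT-1080-NT fibrosarcoma cells (2HG-overproducing), 750 cells/well in RPMI with 5% FBS, dosed after 2 h and incubated 48 h at 37C. CellTiter-Glo luminescence normalized to DMSO and no-cell wells; concentration-response curves fitted and classed.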
# An asterisk follows results filed as active; i = inactive; ? = inconclusive; . = no result shown; ! = not active in a repeat. Unless noted, calls follow the shape of the dose curve; as a rule, active = well fitted curve in the direction sought with a large enough effect; inconclusive = small, poorly fitted or top-dose-only effect, or another doubt; inactive = no such curve, though single readings can be large; an effect the other way counts as inactive or inconclusive. Unless noted, % is scaled to controls: 0 for no effect and ±100 for the full control effect.
SMILES,HT1080 IDH1KD tx,IL-1B inflam inh,TDP1 cell CPT,DT40 TDP1 no CPT,HT1080-NT tox
Cc1c(NC(=O)COC(=O)C2(c3ccc(F)cc3)CCCC2)c(=O)n(-c2ccccc2)n1C,22%,29,-24%,?,15%
CC(C(=O)O/N=C(\N)c1cccnc1)c1ccc([N+](=O)[O-])cc1 (stereo unspecified),-6%,-12,5%,-24%,-6%
Cc1cc(NCCCCCCCNc2cc(C)nc3cc([N+](=O)[O-])ccc23)c2ccc([N+](=O)[O-])cc2n1,?,-103*,1.6µM*,1.3µM*,?
C[C@]12CC[C@@H]3c4ccc(O)cc4CC[C@H]3[C@@H]1C[C@@H](O)[C@@H]2O,-13%,15,?,-16%,7%
COc1ccc(C)c2sc(N3CCN(C(=O)c4ccco4)CC3)nc12,.,.,18µM*,18µM*,.
COCCN(C(=O)COC(=O)Cc1cccc(OC)c1)c1c(N)n(CC(C)C)c(=O)[nH]c1=O,15%,-10,10%,-18%,-3%
CC(C)Oc1ccc(F)cc1-c1cc(C(=O)NC2CCCCC2)[nH]n1,-27%,-20,?,15µM*,5%
Cc1cccc(NC(=O)CNC(=O)[C@H]2O[C@@H](n3ccc(N)nc3=O)[C@H](O)[C@@H]2O)c1C,21%,2,-10%,17%,25%
OC1(c2cccc(C(F)(F)F)c2)CCN(Cc2nnnn2Cc2ccccc2)CC1,-25%,-70*,?,?,-10%
O=C(NCCc1ccccn1)c1cccc(S(=O)(=O)N2CCc3ccccc32)c1,-13%,11,?,?,-8%
Nc1nonc1-c1nc2ccccc2n1CC(=O)N/N=C\c1ccc(-c2ccc(Cl)cc2)o1,2%,?,7.3µM*,3.7µM*,1%
CCN(c1ccccc1)S(=O)(=O)c1cccc(C(=O)NCC(c2cccs2)N(C)C)c1 (stereo unspecified),-13%,21,?,21µM*,-12%
CC(=O)Nc1nc(-c2ccc3c(c2)CC(C)N3C(=O)C2CC2)c(C)s1 (stereo unspecified),-26%,-12,1.2µM*,2.1µM*,?
COCOc1ccc(/C=C2/Oc3cc(OCOC)cc(OCOC)c3C2=O)c(OCOC)c1,2%,-12,13µM*,23µM*,-1%
COc1ccc(OC)c(C(C)NC(=O)c2ccco2)c1 (stereo unspecified),-28%,7,23µM*,?,?
O=C(c1ccc(F)cc1)C1CCN(CCn2c(=S)[nH]c3ccccc3c2=O)CC1,.,.,?,15µM*,.
Cc1ccc2ncc3c(-c4ccccc4)nn(CC(=O)NC4CCCCC4)c3c2c1,.,.,-21%,-5%,.
CC(=O)O[C@]1(C(C)=O)CC[C@H]2[C@@H]3C[C@H](C)C4=CC(=O)CC[C@]4(C)[C@H]3CC[C@@]21C,?,?,18µM*,16µM*!,?
Cc1ccc(NC(=O)N2CCCC2C(=O)NCC2CCCO2)cc1 (stereo unspecified),2%,17,7%,18%,?
COc1cc(NC(=O)c2nnn(Cc3ccc(SC)cc3)c2N)cc(OC)c1,-17%,-25,18µM*,29µM*,-4%
Fc1ccc(Nc2nc(Oc3ccccc3F)nc(N3CCCC3)n2)cc1,2%,-53*,-28%,?,-1%
CN1CCN(CCCNC(=O)CCN2C(=O)COc3ccccc32)CC1,8%,9,17%,20%,4%
C=CC[C@H](CC(=O)N(CCO)Cc1ccccc1)C(=O)NCCOC(=O)[C@@H](CC=C)CC(=O)OC(C)(C)C,-2%,-2,23µM*,?,3%
CCOc1ccc(N(C(C)C(=O)N/N=C(\C)c2cccc(NC(=O)c3ccccc3)c2)S(C)(=O)=O)cc1 (stereo unspecified),-2%,?,18µM*,18µM*,-3%
O=C(OCn1nnc2ccccc2c1=O)c1ccc(N2CCOCC2)c([N+](=O)[O-])c1,20%,4,-17%,-3%,9%
SMILES,HT1080 IDH1KD tx,IL-1B inflam inh,TDP1 cell CPT,DT40 TDP1 no CPT,HT1080-NT tox
Cc1ccc(N(CN2CCCC2=O)C(=O)c2ccccc2)cc1,-1%,30,13µM*,13µM*,0%
Cc1ccc2ncnc(Nc3ccccc3)c2c1,-3%,-3,-22%,?,-2%
O=C(COC(=O)C1CC(=O)N(Cc2ccccc2)C1)Nc1ccc(Cl)cc1F (stereo unspecified),8%,22,-13%,0%,1%
Cc1ccc(OCCC(=O)Nc2cc(S(=O)(=O)N3CCOCC3)ccc2N2CCCC2)cc1,-5%,?,?,15µM*,-3%
CCOC(=O)CC1(NC(=O)C2CCC(=O)N(CCc3ccccc3)C2)CCCCC1 (stereo unspecified),0%,-22,2%,-4%,8%
CCOC(=O)[C@]12CCC=C1N(Cc1ccc(Cl)cc1Cl)C(=O)[C@H](CC(=O)N1CCN(C(=O)c3ccco3)CC1)C2,?,?,16µM*,16µM*,-13%
CC(=O)Nc1ccc2c(c1)nc(CCN1CCN(c3ccccn3)CC1)n2C,9%,-21,3%,-2%,6%
CSc1ncc(Cl)c(C(=O)Nc2ccc(NC(C)=O)cc2)n1,2%,-17,3%,-19%,-3%
Cc1cc(C(=O)O)cc(Br)c1N,12%,13,15%,5%,3%
Cc1cccc(NC(=S)NC2CCCCCC2)c1C,-5%,32,21µM*,10µM*,-1%
COC(=O)[C@]12CCCCC=C1N(Cc1cccc3ccccc13)C(=O)[C@H](CC(=O)NCc1cccs1)C2,?,-60*,?,?,?
